Data on 40 molecules can be found in PubChem BioAssay (NCATS).

Results filed as inconclusive are left out. Values without a mark were called inactive. Activity calls are given as the source filed them. Calls follow the shape of the dose curve; as a rule, active = well fitted curve in the direction sought with a large enough effect; inconclusive = small, poorly fitted or top-dose-only effect, or another doubt; inactive = no such curve, though single readings can be large; an effect the other way counts as inactive or inconclusive.
% is scaled to controls: 0 for no effect and ±100 for the full control effect; potency is read from the fitted curve at half-maximal effect.

Sequence of Rap guanine nucleotide exchange factor 4 (Homo sapiens) (Q8WZA2 whole entry, looked up): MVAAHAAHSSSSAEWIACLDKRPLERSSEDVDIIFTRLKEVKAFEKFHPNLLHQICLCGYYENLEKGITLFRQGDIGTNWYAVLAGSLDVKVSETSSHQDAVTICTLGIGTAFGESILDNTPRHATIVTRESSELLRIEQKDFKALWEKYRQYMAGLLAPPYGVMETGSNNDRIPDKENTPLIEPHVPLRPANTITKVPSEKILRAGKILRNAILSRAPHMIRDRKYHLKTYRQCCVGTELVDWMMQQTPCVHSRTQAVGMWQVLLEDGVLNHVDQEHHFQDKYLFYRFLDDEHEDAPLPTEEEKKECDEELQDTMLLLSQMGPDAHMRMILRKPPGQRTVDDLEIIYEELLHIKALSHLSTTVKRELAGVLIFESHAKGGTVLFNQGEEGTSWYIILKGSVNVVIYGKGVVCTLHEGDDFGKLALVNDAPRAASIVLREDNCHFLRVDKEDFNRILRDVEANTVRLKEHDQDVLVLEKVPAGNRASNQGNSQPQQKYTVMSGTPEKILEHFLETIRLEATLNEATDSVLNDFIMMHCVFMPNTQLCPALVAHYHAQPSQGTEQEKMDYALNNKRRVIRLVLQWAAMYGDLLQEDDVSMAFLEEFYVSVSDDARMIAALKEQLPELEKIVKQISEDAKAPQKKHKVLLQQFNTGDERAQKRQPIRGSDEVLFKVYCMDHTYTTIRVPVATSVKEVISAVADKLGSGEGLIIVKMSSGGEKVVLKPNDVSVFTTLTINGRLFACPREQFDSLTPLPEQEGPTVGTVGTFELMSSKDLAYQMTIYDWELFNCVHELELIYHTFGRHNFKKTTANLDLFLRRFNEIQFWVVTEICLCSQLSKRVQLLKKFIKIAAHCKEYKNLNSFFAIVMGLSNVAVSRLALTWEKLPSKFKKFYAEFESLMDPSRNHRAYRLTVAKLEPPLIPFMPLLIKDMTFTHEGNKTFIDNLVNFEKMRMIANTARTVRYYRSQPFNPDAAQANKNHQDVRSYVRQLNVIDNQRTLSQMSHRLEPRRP

One assay addresses Rap guanine nucleotide exchange factor 4 (Homo sapiens) (UniProt Q8WZA2). Kind of assay: Confirmatory qHTS for agonist of cAMP-regulated guanine nucleotide exchange factor 4 (EPAC2) (AID 1645884).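 Also: nucleotide exchange releases bodipy-GDP from Rap1 and this lowers its fluorescence; nearly all actives have a fitted effect of over 65% in size.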 The note with it: EPAC2 GEF activity, Rap1B-BODIPY-GDP fluorescence; series mostly up to 154 µM; activation: at the top concentration. (qHTS replaces the single test concentration by a dilution series.)
As to `C/C(Cc1ccccc1)=N\NC(=O)c1cccnc1`, the activation is 21.1% [at 17.1 µM, percent relative to cAMP agonist control]. The same measure, in the same setting: the same measure for `O=C(CC(=O)NC1CCCCC1)N/N=C/c1ccc(Cl)cc1`: 3.04%; for `CC(=O)Nc1sc(/C(C#N)=C\c2cccc(Cl)c2)nc1-c1ccc(C)cc1`: -17.2% [at 17.1 µM, percent relative to cAMP agonist control].

For the molecule `COc1ccc(/C=N\NC(=O)c2cc3c(ccc4ccccc43)o2)cc1O`, the activation was 5.26% [at 17.1 µM, percent relative to cAMP agonist control]. Still for that read-out and setting: with `CCc1ccc(C(=O)c2cn(CC(=O)Nc3cccc(OC)c3)c3ccc(OC)cc3c2=O)cc1` the figure was -1.31% [at 83.8 µM, percent relative to cAMP agonist control]. For the molecule `CCN(CC)c1ccc2cc(-c3nc(-c4cccs4)no3)c(=O)oc2c1`, the Potency is 35.5 µM (active). `CCOC(=O)c1c(NC(=O)c2ccccc2OCC)sc2c1CCC(CC)C2` (configuration not stated): the “activation” value was 8.35% [at 83.8 µM, percent relative to cAMP agonist control].

The target is the same in a further assay. Kind of assay: Confirmatory qHTS for antagonist of cAMP-regulated guanine nucleotide exchange factor 4 (EPAC2) (AID 1645885). Also: nearly all actives have a fitted effect of over 25% in size. The note with it: EPAC2 Rap1B-BODIPY-GDP exchange fluorescence, biochemical; series mostly up to 12.7 µM; activity change, negative = inhibition: at the top concentration.
With `Cc1cccn2cc(CCNC(=O)c3ccco3)nc12`, the “activity change, negative = inhibition” value is -4.13%.

On to `Cn1c(C(O)c2ccc(Br)cc2)nc(Cl)c1Cl` (configuration not stated), for which the “activity change, negative = inhibition” value is -15.9%.

As for `O=C(c1ccccc1)c1coc2ccc(O)c(Cl)c12`, the “activity change, negative = inhibition” value is -25%. Still for that read-out and setting: the same measure for `CCc1nnc(NS(=O)(=O)c2ccc(NCc3cc(Cl)ccc3O)cc2)s1`: -28.1%. The same measure, in the same setting: the same measure for `O=c1c2cc([N+](=O)[O-])cc([N+](=O)[O-])c2[nH]n1-c1ccccc1`: -28%.

`COC(=O)COc1ccc(C(c2c(C)[nH][nH]c2=O)c2c(C)[nH][nH]c2=O)cc1`: the “activity change, negative = inhibition” value was -20.7% [at 114 µM]. Consider `COc1ccc(CNC(=S)N/N=C/c2ccc(OC)c(OC)c2)cc1`, for which the Potency is 67.5 µM (active). Still for that read-out and setting: with `O=S(=O)(O)c1cccc(N=Nc2c(O)ccc3ccccc23)c1` the figure was 23.9 µM (active). As for `COc1nc(C)cc(C)c1S(=O)(=O)c1ccc(Cl)cc1`, the “activity change, negative = inhibition” value was -24.2%.

Turning to `O=C1NC(=S)S/C1=C\c1ccc(SCc2ccccc2)o1`, the “activity change, negative = inhibition” value was 65.4% [at 114 µM]. Consider `Cc1ccc(S(=O)(=O)NCCC(=O)N2CCC(Cc3ccccc3)CC2)cc1`, for which the “activity change, negative = inhibition” value is 0.732%.

As to `COC(=O)c1cc2occc2n1Cc1cccc(C)c1`, the “activity change, negative = inhibition” value was 31.3% [at 114 µM]. Turning to `Cc1ccn2c(=O)c(NC(=O)c3ccc(Br)o3)c(C)nc2c1`, the “activity change, negative = inhibition” value was 5.24%.

For the molecule `COc1ccc(/C=N/Nc2nnc(C)n2N)cc1OC(C)=O`, the “activity change, negative = inhibition” value is -7.89% [at 114 µM]. Turning to `COc1cc(NC(=O)C2CCCCC2)c(OC)cc1NC(=O)CN1CCCCC1`, the “activity change, negative = inhibition” value is 8.69%. `COc1ccc2nc3oc(C(=O)Nc4cccc(C(F)(F)F)c4)cc3cc2c1`: the “activity change, negative = inhibition” value is -13.9%.

For the molecule `COc1cc(CNc2ccc(O)cc2)cc(Br)c1OCc1ccccc1`, the “activity change, negative = inhibition” value is -48.1% [at 114 µM]. As to `Cc1ccc(C(=O)N2CCN(c3ccccc3)CC2)cc1S(=O)(=O)N1CCOCC1`, the “activity change, negative = inhibition” value was -17.6% [at 114 µM].

Turning to `O=C(C1=C(O)C(=O)N(c2nc3ccc(Cl)cc3s2)C1c1ccco1)c1ccco1` (configuration not stated), the “activity change, negative = inhibition” value is 84.3% [at 114 µM].

In the case of `CCC(COC)Oc1cc(NCc2ccccc2)c2ncn(C(C)C)c2c1` (configuration not stated), the molecule was called inactive. Regarding `C/C(=N\NC(=O)c1cc(O)ccc1O)c1cccc(NC(=O)c2ccc(Cl)cc2)c1`, the “activity change, negative = inhibition” value was -16.3% [at 114 µM]. Still for that read-out and setting: the same measure for `COc1ccc(C2CC(c3cccs3)=NN2C(=O)c2ccco2)cc1OC` (configuration not stated): -18%; for `CCCCNC(=O)c1cc(-c2ccc3c(c2)OCO3)on1`: 15.5% [at 114 µM].

`COc1ccc(Cl)cc1-n1c(=S)sc2c(=O)[nH]c(SCC(=O)NCCC(C)C)nc21`: the “activity change, negative = inhibition” value was -16.7% [at 114 µM]. On to `O=C(c1ccco1)N(CCC(c1ccccc1)c1ccco1)Cc1ccccc1` (configuration not stated), for which the “activity change, negative = inhibition” value is -5.66%. As to `CCN(CC(=O)Nc1ccccc1OC)C(=O)c1ccc(N(C)S(=O)(=O)c2ccc(C)cc2)cc1`, the “activity change, negative = inhibition” value is -14.5% [at 114 µM].

For `COc1cccc(CN(C)CC(=O)Nc2c(C)cccc2C(C)C)c1`, the “activity change, negative = inhibition” value was -9.53%. For `Cc1cccc(C)c1Nc1nn2c(=O)c3cc4c(cc3nc2s1)OCO4`, the “activity change, negative = inhibition” value is 4.38%. In the case of `COc1ccc(S(=O)(=O)NC(CCSC)C(=O)NC2CCCCC2)cc1` (configuration not stated), the “activity change, negative = inhibition” value was -5.53% [at 114 µM]. `Cc1nnc(SCc2nnc(-c3ccc(Cl)cc3)o2)n1-c1ccccc1`: the “activity change, negative = inhibition” value was -6.83% [at 114 µM].

`Cc1ccc(S(=O)(=O)Nc2ccc3cc([N+](=O)[O-])ccc3c2[N+](=O)[O-])cc1`: the “activity change, negative = inhibition” value was 177% [at 114 µM]. For `O=S(=O)(N/N=C/c1cccnc1)c1ccc(Cl)c(Cl)c1`, the “activity change, negative = inhibition” value is -6.05%. Regarding `COc1cccc(-n2ccn(CC(=O)NCc3ccc(C)cc3)c(=O)c2=O)c1`, the “activity change, negative = inhibition” value was -0.913%.

As for `C/C(Cc1ccccc1)=N\NC(=O)c1cccnc1`, the “activity change, negative = inhibition” value was -0.376%. Still for that read-out and setting: the same measure for `O=C(CC(=O)NC1CCCCC1)N/N=C/c1ccc(Cl)cc1`: 43% [at 114 µM]; for `CC(=O)Nc1sc(/C(C#N)=C\c2cccc(Cl)c2)nc1-c1ccc(C)cc1`: 7.6%. With `COc1ccc(/C=N\NC(=O)c2cc3c(ccc4ccccc43)o2)cc1O`, the “activity change, negative = inhibition” value is -8.34%. The same measure, in the same setting: the same measure for `CCc1ccc(C(=O)c2cn(CC(=O)Nc3cccc(OC)c3)c3ccc(OC)cc3c2=O)cc1`: 28.9%.

In the case of `CCN(CC)c1ccc2cc(-c3nc(-c4cccs4)no3)c(=O)oc2c1`, the Potency is 3.38 µM (active). On to `CCOC(=O)c1c(NC(=O)c2ccccc2OCC)sc2c1CCC(CC)C2` (configuration not stated), for which the “activity change, negative = inhibition” value is -5.56%.
